In all, about 2,400 compounds went through this assay and about 2,400 (100%) were called active.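 The calls were made as follows: active = ratio percent of control, averaged over triplicates, above buffer control mean plus 5 SD (cut at about 64% in these data); inactive = the rest.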 So high a share suggests a set chosen from earlier hits. These entries were drawn from the full list.
Target: Potassium channel subfamily K member 3 (Homo sapiens) (UniProt O14649)
Assay: TASK1 potassium channel blockade, triplicate retest – CHO cells, FluxOR thallium flux, confirmation (AID 651638);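 also: ratio is the fluorescence rise from min to max over baseline after thallium stimulus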
Conditions: CHO-KCNK3 thallium flux, FluxOR fluorescence, at 10 µM, hits give high values

Potassium channel subfamily K member 3 (Homo sapiens), sequence (O14649 whole entry, looked up): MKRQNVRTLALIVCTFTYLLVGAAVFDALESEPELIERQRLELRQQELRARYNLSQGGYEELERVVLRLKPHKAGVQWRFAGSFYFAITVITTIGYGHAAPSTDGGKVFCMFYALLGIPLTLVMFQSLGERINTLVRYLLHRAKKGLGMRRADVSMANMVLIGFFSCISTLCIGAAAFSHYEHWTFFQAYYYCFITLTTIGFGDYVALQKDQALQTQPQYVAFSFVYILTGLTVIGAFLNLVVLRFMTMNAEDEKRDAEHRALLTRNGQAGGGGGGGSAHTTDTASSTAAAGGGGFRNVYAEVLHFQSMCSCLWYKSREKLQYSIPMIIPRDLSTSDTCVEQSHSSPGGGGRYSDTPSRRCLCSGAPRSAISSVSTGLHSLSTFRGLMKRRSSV

Structure (SMILES)	ratio percent of control
CCOC(=O)C1SC2(C(F)(F)C(F)F)CC1(O)c1c(c(OC)c3occc3c1OC)O2 (stereo not drawn)	112% [0% buffer, 100% carvedilol maximal block] (active)
CCCCCCN=C(CC)c1c(O)n(CCCC)c(=O)[nH]c1=O	129% (active)
COc1ccccc1C1=NCc2nnc(CSC)n2-c2ccc(Cl)cc21	54.7% (active)

Reference: PubChem BioAssay AID651638 (Johns Hopkins Ion Channel Center, 2012)
